Laboratory results from the supplement of paper PMC11732987, “Enantioselective OTUD7B fragment discovery through chemoproteomics screening and high-throughput optimisation” (Communications Chemistry, 2025).

Experiments:
Experiment in all cases: log2 ratio of Biotin-Ahx-Ub-VS probe labelling (fragment/DMSO); higher = less target engagement (more negative = stronger competition), active = hit call of the paper (q ≤ 0.05, log2 ratio ≤ -1)
Conditions in all cases: compound concentration: 200 uM; treatment time: 3 h
ALG13 = molecular target: T1, ALG13 (UniProt Q9NP73)
T1 sequence (whole entry): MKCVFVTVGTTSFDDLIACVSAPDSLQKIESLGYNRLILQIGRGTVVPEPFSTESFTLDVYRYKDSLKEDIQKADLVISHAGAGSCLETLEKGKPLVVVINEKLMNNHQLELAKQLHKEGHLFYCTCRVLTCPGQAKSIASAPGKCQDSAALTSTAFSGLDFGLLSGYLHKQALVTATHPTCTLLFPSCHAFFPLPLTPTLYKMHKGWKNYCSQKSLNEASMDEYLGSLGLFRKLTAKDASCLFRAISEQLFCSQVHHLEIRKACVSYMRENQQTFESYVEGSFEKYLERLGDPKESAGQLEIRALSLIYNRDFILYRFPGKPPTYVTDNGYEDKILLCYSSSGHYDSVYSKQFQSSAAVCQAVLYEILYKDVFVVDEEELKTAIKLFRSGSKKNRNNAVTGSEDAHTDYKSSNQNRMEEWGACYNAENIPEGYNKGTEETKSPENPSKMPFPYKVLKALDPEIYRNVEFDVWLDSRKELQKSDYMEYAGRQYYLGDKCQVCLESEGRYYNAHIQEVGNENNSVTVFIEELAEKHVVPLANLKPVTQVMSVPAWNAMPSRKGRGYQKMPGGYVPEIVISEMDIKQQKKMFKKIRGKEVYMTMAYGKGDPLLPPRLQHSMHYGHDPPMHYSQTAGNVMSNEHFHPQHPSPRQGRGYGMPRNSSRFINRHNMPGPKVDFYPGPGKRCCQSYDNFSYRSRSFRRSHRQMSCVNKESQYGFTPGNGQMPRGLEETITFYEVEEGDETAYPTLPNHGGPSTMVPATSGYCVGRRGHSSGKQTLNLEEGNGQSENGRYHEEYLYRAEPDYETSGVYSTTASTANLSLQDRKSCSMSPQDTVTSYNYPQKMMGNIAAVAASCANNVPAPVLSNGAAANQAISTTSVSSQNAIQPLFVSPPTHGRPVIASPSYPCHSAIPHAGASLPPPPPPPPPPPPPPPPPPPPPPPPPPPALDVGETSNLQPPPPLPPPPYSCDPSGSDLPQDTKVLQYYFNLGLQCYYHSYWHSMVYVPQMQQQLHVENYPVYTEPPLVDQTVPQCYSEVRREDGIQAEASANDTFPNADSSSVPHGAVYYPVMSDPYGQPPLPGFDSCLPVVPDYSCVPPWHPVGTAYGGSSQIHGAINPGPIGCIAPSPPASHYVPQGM
Outline: (§1)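 Fragment (200 µM) or vehicle was incubated for 3 h with triplicate HEK293T lysate samples of 495 µg, which were then treated with Biotin-Ahx-Ub-VS at 0.5 µM final for 1 h. Labelled DUBs were enriched on NeutrAvidin, digested with LysC and trypsin, and analysed by diaPASEF LC-MS/MS. Values are average log2 fragment/vehicle ratios from an unpaired t-test on global-median-normalised Spectronaut label-free quantities, using proteins with ≥2 unique peptides.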

ATXN3 = ATXN3 (UniProt P54252)
Outline: as §1

BAP1 = molecular target: T2, BAP1 (UniProt Q92560)
T2 sequence (whole entry): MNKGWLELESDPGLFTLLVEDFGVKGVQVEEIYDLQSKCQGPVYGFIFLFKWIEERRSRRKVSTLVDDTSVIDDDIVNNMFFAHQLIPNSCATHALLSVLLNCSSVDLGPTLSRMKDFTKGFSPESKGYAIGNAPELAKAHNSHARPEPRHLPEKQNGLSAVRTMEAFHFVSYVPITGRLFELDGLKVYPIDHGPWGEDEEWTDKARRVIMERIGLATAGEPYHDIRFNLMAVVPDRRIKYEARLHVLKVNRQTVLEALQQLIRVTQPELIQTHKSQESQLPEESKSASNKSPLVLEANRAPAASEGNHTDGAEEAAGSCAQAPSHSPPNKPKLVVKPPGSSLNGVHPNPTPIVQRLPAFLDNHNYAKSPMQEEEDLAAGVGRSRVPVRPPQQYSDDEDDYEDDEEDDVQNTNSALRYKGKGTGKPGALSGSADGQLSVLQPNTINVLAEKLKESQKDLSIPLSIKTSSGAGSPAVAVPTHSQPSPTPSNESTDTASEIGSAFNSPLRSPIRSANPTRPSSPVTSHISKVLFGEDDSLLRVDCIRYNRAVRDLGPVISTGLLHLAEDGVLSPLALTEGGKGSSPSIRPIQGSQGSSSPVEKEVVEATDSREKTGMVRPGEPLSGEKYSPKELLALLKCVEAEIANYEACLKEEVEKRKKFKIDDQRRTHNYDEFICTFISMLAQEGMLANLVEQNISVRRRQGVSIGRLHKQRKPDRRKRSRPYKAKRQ
Outline: as §1

EIF3F = EIF3F (UniProt O00303)
Outline: as §1

EIF3H = EIF3H (UniProt O15372)
Outline: as §1

FAM105A = molecular target: T3, FAM105A (UniProt Q9NUU6)
T3 sequence (whole entry): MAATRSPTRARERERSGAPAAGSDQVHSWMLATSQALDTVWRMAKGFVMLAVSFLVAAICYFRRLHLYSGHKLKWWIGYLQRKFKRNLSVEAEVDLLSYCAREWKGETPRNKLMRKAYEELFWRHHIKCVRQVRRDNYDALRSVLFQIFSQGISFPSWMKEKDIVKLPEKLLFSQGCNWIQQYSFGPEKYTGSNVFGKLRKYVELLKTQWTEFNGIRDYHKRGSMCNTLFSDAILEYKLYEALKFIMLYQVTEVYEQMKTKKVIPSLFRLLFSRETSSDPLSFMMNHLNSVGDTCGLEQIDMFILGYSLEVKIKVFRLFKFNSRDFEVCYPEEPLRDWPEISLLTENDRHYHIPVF
Outline: as §1

OTUB1 = OTUB1 (UniProt Q96FW1)
Outline: as §1

OTUD4 = molecular target: T4, OTUD4 (UniProt Q01804)
T4 sequence (whole entry): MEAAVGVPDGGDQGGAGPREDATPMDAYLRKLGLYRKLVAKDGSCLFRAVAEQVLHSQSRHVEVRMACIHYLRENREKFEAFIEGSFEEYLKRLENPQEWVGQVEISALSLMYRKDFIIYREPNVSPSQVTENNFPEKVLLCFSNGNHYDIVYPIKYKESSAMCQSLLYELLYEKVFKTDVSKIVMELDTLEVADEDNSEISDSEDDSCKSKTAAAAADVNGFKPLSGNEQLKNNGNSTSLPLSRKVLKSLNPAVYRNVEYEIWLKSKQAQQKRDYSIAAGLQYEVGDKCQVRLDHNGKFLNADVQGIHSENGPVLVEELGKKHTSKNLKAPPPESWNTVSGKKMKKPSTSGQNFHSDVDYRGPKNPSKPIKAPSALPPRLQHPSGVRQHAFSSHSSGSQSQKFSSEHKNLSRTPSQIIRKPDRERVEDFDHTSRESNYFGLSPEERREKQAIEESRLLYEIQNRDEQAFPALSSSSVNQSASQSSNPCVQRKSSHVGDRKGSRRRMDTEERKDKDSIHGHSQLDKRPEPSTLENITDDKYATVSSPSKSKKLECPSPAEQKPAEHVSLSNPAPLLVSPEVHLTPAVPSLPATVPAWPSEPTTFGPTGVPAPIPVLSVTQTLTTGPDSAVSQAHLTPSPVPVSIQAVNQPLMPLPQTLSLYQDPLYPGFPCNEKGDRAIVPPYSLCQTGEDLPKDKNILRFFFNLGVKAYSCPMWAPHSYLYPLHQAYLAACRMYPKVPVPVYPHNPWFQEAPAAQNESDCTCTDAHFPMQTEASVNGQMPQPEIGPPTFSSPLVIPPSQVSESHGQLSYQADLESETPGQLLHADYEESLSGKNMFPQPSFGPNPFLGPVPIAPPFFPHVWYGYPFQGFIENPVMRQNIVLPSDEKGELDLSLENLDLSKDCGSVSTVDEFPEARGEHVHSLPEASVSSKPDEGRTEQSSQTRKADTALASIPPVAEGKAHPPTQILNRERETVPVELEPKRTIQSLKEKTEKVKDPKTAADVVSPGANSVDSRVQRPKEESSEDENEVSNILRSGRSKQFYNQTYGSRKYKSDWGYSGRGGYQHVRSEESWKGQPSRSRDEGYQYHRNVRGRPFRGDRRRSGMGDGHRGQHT
Outline: as §1

OTUD5 = molecular target: T5, OTUD5 (UniProt Q96G74)
T5 sequence (whole entry): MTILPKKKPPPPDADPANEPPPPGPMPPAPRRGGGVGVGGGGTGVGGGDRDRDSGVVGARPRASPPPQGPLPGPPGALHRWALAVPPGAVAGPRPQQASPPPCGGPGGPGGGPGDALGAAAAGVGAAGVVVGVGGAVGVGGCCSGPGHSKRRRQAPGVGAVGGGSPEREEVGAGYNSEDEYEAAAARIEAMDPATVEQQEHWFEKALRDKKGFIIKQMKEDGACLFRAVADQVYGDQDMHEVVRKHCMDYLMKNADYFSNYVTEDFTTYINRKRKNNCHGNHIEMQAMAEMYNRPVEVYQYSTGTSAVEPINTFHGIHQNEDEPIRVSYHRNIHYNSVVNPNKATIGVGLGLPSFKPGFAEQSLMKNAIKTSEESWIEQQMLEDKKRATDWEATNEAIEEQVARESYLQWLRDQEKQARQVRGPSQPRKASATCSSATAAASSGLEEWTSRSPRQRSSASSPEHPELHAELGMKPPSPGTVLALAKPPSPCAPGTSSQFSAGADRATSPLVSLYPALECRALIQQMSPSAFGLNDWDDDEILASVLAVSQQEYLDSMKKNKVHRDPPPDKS
Outline: as §1

Measured: log2 ratio of Biotin-Ahx-Ub-VS probe labelling

Sequence of EIF3F (O00303 whole entry): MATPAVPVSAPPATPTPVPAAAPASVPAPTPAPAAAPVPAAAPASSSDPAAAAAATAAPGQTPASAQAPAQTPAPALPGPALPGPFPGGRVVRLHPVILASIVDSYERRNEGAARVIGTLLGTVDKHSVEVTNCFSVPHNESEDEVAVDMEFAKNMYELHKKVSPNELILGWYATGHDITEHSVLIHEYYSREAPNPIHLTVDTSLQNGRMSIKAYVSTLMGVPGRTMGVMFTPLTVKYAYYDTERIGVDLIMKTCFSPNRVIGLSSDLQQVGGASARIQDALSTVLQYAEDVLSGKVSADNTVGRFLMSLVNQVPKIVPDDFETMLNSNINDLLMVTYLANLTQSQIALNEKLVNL
Sequence of EIF3H (O15372 whole entry): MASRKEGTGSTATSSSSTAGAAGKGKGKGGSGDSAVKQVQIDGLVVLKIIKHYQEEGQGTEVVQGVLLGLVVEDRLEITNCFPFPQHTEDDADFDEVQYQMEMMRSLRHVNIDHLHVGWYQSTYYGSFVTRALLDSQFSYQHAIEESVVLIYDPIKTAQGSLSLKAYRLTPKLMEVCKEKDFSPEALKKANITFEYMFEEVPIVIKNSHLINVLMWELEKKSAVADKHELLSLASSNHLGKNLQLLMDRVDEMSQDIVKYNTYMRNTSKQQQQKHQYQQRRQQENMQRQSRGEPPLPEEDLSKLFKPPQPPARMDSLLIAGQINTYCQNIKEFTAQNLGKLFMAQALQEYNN
Sequence of ATXN3 (P54252 whole entry): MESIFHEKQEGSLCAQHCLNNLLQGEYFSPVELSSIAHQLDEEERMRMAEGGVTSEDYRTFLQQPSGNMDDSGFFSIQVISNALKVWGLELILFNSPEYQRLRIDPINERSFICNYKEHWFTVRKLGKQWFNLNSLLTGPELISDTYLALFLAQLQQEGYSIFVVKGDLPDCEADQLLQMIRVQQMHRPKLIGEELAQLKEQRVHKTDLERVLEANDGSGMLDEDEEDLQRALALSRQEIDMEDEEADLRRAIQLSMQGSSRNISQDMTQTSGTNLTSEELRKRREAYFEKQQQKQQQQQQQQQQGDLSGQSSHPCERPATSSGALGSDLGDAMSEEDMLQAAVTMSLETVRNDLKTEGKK
Sequence of OTUB1 (Q96FW1 whole entry): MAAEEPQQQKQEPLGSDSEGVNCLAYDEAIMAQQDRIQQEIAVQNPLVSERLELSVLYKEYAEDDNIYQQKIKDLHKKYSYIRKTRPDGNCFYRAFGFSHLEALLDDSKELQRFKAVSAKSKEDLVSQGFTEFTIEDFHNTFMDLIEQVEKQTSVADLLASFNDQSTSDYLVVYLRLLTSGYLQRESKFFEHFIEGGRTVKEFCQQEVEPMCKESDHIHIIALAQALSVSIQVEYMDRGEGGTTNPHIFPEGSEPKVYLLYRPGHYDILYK

Cl.O=C(CCl)NCc1cc2c(nc1O)CCCC2
inactive: ALG13 -0.00624 | ATXN3 -0.358 | EIF3F 0.116 | EIF3H 0.0749 | FAM105A 0.13 | OTUB1 -0.044 | OTUD4 -0.437 | OTUD5 -0.468
active: BAP1 -1.87
